The record followed here is PubChem BioAssay (Tox21).

Assay [1] in a line: qHTS assay for small molecule disruptors of the mitochondrial membrane potential (AID 720635). Note: potency is the fitted concentration of half-maximal effect. The method in brief:
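HepG2 cells exposed to compound 1 hr at 37C, then Mito-MPS dye 30 min. Ratio read of aggregate (540/590 nm) versus monomer (490/535 nm) fluorescence.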

Assay [2] in a line: qHTS assay to test for compound auto fluorescence at 590 nm (red) in HepG2 cells (AID 720674). Summed up: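 Fluorescence at 590 nm emission following 540 nm excitation was recorded from HepG2 wells one hour after compound transfer, with DMSO-only wells as vehicle and Rose Bengal sodium equivalency as the scale.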
In general terms: qHTS replaces the single test concentration by a dilution series.

Assay [3] is described as follows: qHTS assay to test for compound auto fluorescence at 460 nm (blue) in HEK293 cells (AID 720678). The method in brief: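 Cells were seeded and left to adhere for 4-5 hr at 37C. Compounds were then pin-transferred. After an overnight incubation at 37C under 5% CO2, intrinsic fluorescence at 405/460 nm was measured and referenced to triamterene.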
A short description of assay [4]: qHTS assay to test for compound auto fluorescence at 535 nm (green) in HEK293 cells (AID 720680).
A short description of assay [5]: qHTS assay to test for compound auto fluorescence at 590 nm (red) in HEK293 cell free culture (AID 720683). The method in brief:
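Cell-free wells of DMEM with 10% FBS received compound, and intrinsic fluorescence was read at excitation/emission 540/590 nm. Values expressed as equivalence to Rose Bengal sodium.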

A short description of assay [6]: qHTS assay to identify small molecule antagonists of the glucocorticoid receptor (GR) signaling pathway - cell viability counter screen (AID 720693). Note: nearly all actives have a fitted effect of over 55% in size. Note: potency is the fitted concentration of half-maximal effect.
Assay [7] is described as follows: qHTS assay for identifying genotoxic compounds that show differential cytotoxicity against isogenic chicken DT40 cell lines with known DNA damage response pathways - wild type cell line (AID 743012). Note: nearly all actives have a fitted effect of over 60% in size. Note: potency is the fitted concentration of half-maximal effect. The method in brief:
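CellTiter-Glo luminescence readout of viability in wild type DT40 cells after 40 h compound exposure at 37 C/5% CO2; 300 cells/well; reagent incubated 30 min at room temperature before reading.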

A short description of assay [8]: qHTS assay for identifying genotoxic compounds that show differential cytotoxicity against isogenic chicken DT40 cell lines with known DNA damage response pathways - Rev3 mutant cell line (AID 743014). Note: nearly all actives have a fitted effect of over 55% in size. Note: potency is the fitted concentration of half-maximal effect.
Assay [9] is described as follows: qHTS assay for identifying genotoxic compounds that show differential cytotoxicity against isogenic chicken DT40 cell lines with known DNA damage response pathways - Rad54/Ku70 mutant cell line (AID 743015). Note: nearly all actives have a fitted effect of over 60% in size. Note: potency is the fitted concentration of half-maximal effect.
Assay [10] is described as follows: qHTS assay to identify small molecule antagonists of the thyroid receptor (TR) signaling pathway - cell viability counter screen (AID 743064). Note: nearly all actives have a fitted effect of over 50% in size. Note: potency is the fitted concentration of half-maximal effect. The method in brief: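 GH3.TRE-Luc rat pituitary cells dosed after 4 hr plating, co-stimulated with T3 at 1 nM final, incubated 23.5 h at 37 C. Viability measured in the same wells by CellTiter-Fluor fluorescence after 30 min further at 37 C.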

Assay [11] in a line: qHTS assay to identify small molecule antagonists of the thyroid receptor (TR) signaling pathway (AID 743065). Note: nearly all actives have a fitted effect of over 55% in size. Note: potency is the fitted concentration of half-maximal effect. Summed up:
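GH3.TRE-Luc rat pituitary cells (two TREs driving luciferase) were dosed with compound, then stimulated with 1 nM T3 (final) for 23.5 h at 37 C. ONE-Glo luminescence was the read-out, with CellTiter-Fluor fluorescence as the cytotoxicity counter-screen.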

Assay [12] has as its target Estrogen receptor (Homo sapiens) (UniProt P03372). Kind of assay: qHTS assay to identify small molecule agonists of the estrogen receptor alpha (ER-alpha) signaling pathway (AID 743075; calls by dose curve;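 note: HEK293 GripTite cells with ER-alpha and UAS-driven beta-lactamase reporter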; note: potency is the fitted concentration of half-maximal effect).
Assay [13] is described as follows: qHTS assay to identify small molecule antagonists of the estrogen receptor alpha (ER-alpha) signaling pathway using the BG1 cell line (AID 743080; calls by dose curve; note: series mostly up to about 70 µM; nearly all actives have a fitted effect of over 25% in size). Summed up: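 Antagonist mode: compounds in DMSO were pinned onto BG1-Luc-4E2 cells alongside 17beta-estradiol agonist, incubated 21.5 h, and ERE-driven luciferase measured with ONE-Glo. Cytotoxicity was multiplexed using CellTiter-Fluor fluorescence.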

Assay [14] is described as follows: qHTS assay to identify small molecule that activate the aryl hydrocarbon receptor (AhR) signaling pathway - cell viability counter screen (AID 743086). Note: nearly all actives have a fitted effect of over 45% in size. Note: potency is the fitted concentration of half-maximal effect. Summed up: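 HepG2-AhR-luc (HG2L7.5c1) cells, 4000/well, treated 24 h at 37 C with compound; viability measured as CellTiter-Fluor fluorescence after 30 min in the same wells as the luciferase read.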
Assay [15] addresses Nuclear receptor subfamily 1 group I member 2 (Homo sapiens) (UniProt O75469). Briefly: Human pregnane X receptor (PXR) activation by small molecules, qHTS assay (AID 1346985). Note: nearly all actives have a fitted effect of over 40% in size. Note: potency is the fitted concentration of half-maximal effect. The method in brief: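 DPX-2 cells (HepG2 co-transfected with a PXR response element and a CYP3A4-promoter luciferase construct) were seeded at 2,000 per well, rested 5 hr at 37C, then exposed to DMSO-dissolved compounds for 24 hr. Activation was read as luciferase luminescence.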

The nature of assay [16]: qHTS assay for small molecules that induce genotoxicity in human embryonic kidney cells expressing luciferase-tagged ATAD5 - cell viability (AID 651634; calls by dose curve; note: nearly all actives have a fitted effect of over 25% in size; note: potency is the fitted concentration of half-maximal effect). The method in brief: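 HEK293T ATAD5-luc cells, 2,000/well; compound 15.5 hr, 37C/5% CO2; CellTiter-Fluor 30 min, 37C; fluorescence read.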
Assay [17] can be described thus: qHTS assay for small molecule agonists of the p53 signaling pathway (AID 651631; calls by dose curve; note: nearly all actives have a fitted effect of over 15% in size; note: potency is the fitted concentration of half-maximal effect). The method in brief:
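HCT-116 cells carrying a beta-lactamase reporter under p53 response elements were dosed with compound for 16 h at 37 °C. LiveBLAzer B/G FRET substrate was then added for 2 h at room temperature, and fluorescence intensity was read to detect pathway agonism.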

Assay [18] concerns the target Glucocorticoid receptor (Homo sapiens) (UniProt P04150). Kind of assay: qHTS assay to identify small molecule agonists of the glucocorticoid receptor (GR) signaling pathway (AID 720691; active = well fitted activation curve with a large enough effect in the signal ratio in the repeat runs, not every such curve was filed as active; inconclusive = weak or mixed curves, or effect the other way; inactive = no such curve, though single readings can be large or run the other way; the % refers to the signal ratio). The method in brief:
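HeLa GR-bla reporter line; cells pre-incubated 4 h, compound in DMSO 18 h at 37 C; LiveBLAzer B/G FRET substrate 2 h RT; fluorescence intensity read-out.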

Assay [19] has as its system thyroid hormone receptor (rat, GH3 cells). Kind of assay: qHTS assay to identify small molecule agonists of the thyroid receptor (TR) signaling pathway (AID 743066; calls by dose curve).
Assay [20] concerns the target Peroxisome proliferator-activated receptor gamma (Homo sapiens) (UniProt P37231). Kind of assay: qHTS assay to identify small molecule agonists of the peroxisome proliferator-activated receptor gamma (PPARg) signaling pathway (AID 743094; active = well fitted activation curve with a large enough effect in the signal ratio in the repeat runs, not every such curve was filed as active; inconclusive = weak or mixed curves, or effect the other way; inactive = no such curve, though single readings can be large or run the other way; the % refers to the signal ratio; note: potency is the fitted concentration of half-maximal effect). Summed up:
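HEK293H PPARg-bla cells, 5 h settle at 37C/5% CO2; compound (DMSO) 17 h, 37C; B/G FRET substrate 1 h RT; fluorescence intensity read-out. qHTS format.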

SMILES strings stand for the structures. Activity calls are given as the source filed them. Unless noted, calls come from the whole dose curve; as a rule, active = well fitted curve in the direction sought with a large enough effect in the repeat runs; inconclusive = weak or mixed curves; inactive = no such curve, though single readings can be large; an effect the other way counts as inactive or inconclusive.

Estrogen receptor (Homo sapiens), sequence (P03372 whole entry, looked up): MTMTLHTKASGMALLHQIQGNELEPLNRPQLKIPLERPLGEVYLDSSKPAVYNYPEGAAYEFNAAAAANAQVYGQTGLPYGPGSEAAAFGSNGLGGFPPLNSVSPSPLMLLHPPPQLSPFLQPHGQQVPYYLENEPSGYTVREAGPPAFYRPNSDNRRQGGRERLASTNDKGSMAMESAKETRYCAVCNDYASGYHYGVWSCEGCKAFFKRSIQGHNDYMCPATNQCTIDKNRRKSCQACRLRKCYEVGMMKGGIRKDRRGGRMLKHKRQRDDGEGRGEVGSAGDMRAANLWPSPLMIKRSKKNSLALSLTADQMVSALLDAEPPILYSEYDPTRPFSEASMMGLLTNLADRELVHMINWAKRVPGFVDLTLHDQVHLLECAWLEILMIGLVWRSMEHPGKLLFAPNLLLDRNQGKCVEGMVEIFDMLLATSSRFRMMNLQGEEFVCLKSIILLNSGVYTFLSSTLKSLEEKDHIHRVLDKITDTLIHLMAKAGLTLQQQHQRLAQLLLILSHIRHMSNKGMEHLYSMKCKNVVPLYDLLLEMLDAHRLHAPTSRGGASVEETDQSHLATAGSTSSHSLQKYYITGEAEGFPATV
Glucocorticoid receptor (Homo sapiens), sequence (P04150 whole entry, looked up): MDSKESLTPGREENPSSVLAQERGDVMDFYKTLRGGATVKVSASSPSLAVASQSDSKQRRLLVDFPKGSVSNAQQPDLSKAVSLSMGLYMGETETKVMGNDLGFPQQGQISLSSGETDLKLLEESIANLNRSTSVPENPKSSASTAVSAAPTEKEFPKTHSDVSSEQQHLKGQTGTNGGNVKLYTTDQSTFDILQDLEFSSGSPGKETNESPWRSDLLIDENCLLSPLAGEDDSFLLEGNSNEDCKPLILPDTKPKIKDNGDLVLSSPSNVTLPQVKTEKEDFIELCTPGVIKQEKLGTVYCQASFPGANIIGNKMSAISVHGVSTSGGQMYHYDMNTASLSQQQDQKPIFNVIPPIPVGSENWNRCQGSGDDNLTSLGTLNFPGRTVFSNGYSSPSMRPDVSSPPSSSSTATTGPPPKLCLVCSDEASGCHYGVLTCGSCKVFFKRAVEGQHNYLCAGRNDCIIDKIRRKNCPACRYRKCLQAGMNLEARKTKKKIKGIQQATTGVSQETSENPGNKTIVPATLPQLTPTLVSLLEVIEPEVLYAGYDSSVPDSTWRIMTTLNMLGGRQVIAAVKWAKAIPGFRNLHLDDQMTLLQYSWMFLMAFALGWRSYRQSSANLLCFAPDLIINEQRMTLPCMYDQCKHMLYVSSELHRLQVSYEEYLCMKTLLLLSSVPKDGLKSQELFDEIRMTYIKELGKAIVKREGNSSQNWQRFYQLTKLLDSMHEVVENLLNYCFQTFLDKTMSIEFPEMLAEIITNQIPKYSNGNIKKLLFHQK
Peroxisome proliferator-activated receptor gamma (Homo sapiens), sequence (P37231 whole entry, looked up): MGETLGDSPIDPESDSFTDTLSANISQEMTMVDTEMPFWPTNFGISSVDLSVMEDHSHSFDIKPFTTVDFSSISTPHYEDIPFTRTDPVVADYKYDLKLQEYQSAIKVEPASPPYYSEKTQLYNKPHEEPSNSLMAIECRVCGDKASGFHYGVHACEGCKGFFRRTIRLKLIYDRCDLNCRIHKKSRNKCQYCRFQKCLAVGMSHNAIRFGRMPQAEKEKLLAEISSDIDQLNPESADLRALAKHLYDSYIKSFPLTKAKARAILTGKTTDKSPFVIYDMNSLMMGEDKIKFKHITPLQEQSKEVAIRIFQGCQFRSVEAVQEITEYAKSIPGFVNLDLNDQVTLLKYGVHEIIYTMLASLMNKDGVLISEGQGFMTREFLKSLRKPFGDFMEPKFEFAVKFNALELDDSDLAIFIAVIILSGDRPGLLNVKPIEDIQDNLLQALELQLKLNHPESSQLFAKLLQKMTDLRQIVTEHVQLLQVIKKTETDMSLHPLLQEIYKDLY

In the case of `CCCCCc1cc(O)c2c(c1)OC(C)(C)[C@@H]1CCC(C)=C[C@@H]21`, the Potency in [1] was 3.76 µM (active); in [6] it was 23.9 µM (active); in [7] it was 9.44 µM (active); in [8] it was 13.3 µM (active); in assay [9], 10.6 µM (active); in [10], 13.3 µM (active). In addition, the Potency is 16.8 µM (active) in assay [11] and 7.94 µM (active) in assay [15]. Further, the result in assay [2] and in assay [5] was inactive. Besides, the Potency entry in assay [3], in assay [4], in assay [12], in assay [13] and in [14] was “inactive” each time.
On to `Oc1cccc[c]1[Hg][Cl]`, for which the Potency was 4.22 µM (active) in [16]; 11.1 µM (active) in assay [1]; 5.35 µM (active) in [6]; 0.473 µM (active) in assay [7]; 0.75 µM (active) in assay [8]; 0.473 µM (active) in [9]. The Potency in assay [10] was 0.841 µM (active); in [11], 0.473 µM (active); in assay [12], 6.01 µM [inconclusive] (active); in assay [14], 16.8 µM (active). Besides, the outcome in assay [2] and in [5] was inactive.
Turning to `Cc1nnc2n1-c1ccc(Cl)cc1C(c1ccccc1Cl)=NC2`, the Potency entry in [17], in assay [1], in [3], in assay [18], in [6] and in assay [7] was “inactive” in each case. The Potency result in [8], in assay [9], in assay [10], in [11], in [19] and in [14] was “inactive” each time. Further, the compound was called inactive in [2] and in assay [5].
As for `CCN1C[C@]2(COC)[C@H](O)C[C@H](OC)[C@@]34[C@@H]5C[C@@]6(O)[C@H](OC(=O)c7ccccc7)[C@@H]5[C@@](OC(C)=O)([C@@H]([C@H](OC)[C@H]23)[C@@H]14)[C@@H](O)[C@@H]6OC`, the Potency result in assay [17], in assay [1], in [3], in assay [7], in assay [8] and in assay [9] was “inactive” in each case. The Potency entry in [10], in [11], in assay [19], in [12], in assay [13] and in assay [14] was “inactive” in each case. Further, the Potency result in assay [20] and in assay [15] was “inactive” throughout. Besides, the result in assay [2] and in [5] was inactive.
`Clc1ccc2c(c1)C(c1ccccc1)=NCc1nncn1-2`: the Potency result in assay [17], in assay [16], in assay [1], in assay [3], in assay [4] and in assay [18] was “inactive” each time. Further, the Potency result in [6], in assay [7], in assay [9], in assay [10], in [11] and in assay [19] was “inactive” in each case. Also, the Potency result in assay [12], in assay [13], in [14], in assay [20] and in assay [15] was “inactive” in each case. In addition, the outcome in assay [2] and in assay [5] was inactive.
As to `[H+].[H+].[Hg+2].[O-]B([O-])[O-].[c-]1ccccc1`, the Potency in [17] was 1.33 µM (active); in assay [1], 13.9 µM (active); in assay [6] it was 2.68 µM (active); in assay [7], 0.266 µM (active); in [8], 0.531 µM (active); in [9], 0.335 µM (active). Further, the Potency in assay [10] is 1.06 µM (active); in assay [11] it was 0.596 µM (active); in assay [12], 30.1 µM [inconclusive] (active); in assay [14] it was 21.1 µM (active); in [20], 19 µM (active). In addition, the compound was called inactive in assay [2] and in assay [5]. In addition, the Potency result in assay [3] is “inactive”.
With `[2H]C([2H])([2H])[C@H](N)Cc1ccccc1`, the Potency result in [17], in [16], in assay [3], in assay [4], in assay [18] and in assay [6] was “inactive” in each case. In addition, the Potency entry in [7], in [8], in [9], in assay [10], in assay [11] and in [19] was “inactive” each time. In addition, the Potency result in assay [12], in assay [13], in [14], in [20] and in [15] was “inactive” in each case. Besides, the result in assay [2] and in assay [5] was inactive.
As to `CNC(C)Cc1ccccc1` (configuration not stated), the Potency entry in assay [17], in [1], in assay [3], in [4], in assay [6] and in assay [7] was “inactive” each time. In addition, the Potency result in [8], in [9], in assay [11], in assay [19] and in assay [14] was “inactive” in each case. Moreover, the result in assay [2] and in assay [5] was inactive.
